Screening results (PubChem BioAssay)
HT1080NT lethal: kills 2HG-producing HT-1080-NT fibrosarcoma cells; AID 686970; 360,000 compounds, 1.6% hits; HT-1080-NT fibrosarcoma viability, CellTiter-Glo ATP luminescence, 48 h; Potency, µM (series often up to 46.1 µM), inactives show at the highest dose activity, negative = less viability, most hits filed as cytotoxic;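 note: NT is the 2HG producing partner of a matched IDH1 knockdown line; potency is the fitted concentration of half-maximal effect; 0% = DMSO-treated cells and -100% = media-only wells without cells; nearly all actives have a fitted effect of over 55% in size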
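HT-1080-NT; 750 cells/well; 5% FBS RPMI; 48 h compound, 37 degrees C; CellTiter-Glo luminescence; curve fitting and curve-class assignment.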
IL-1B inflam inh: inflammasome signaling inhibition, IL-1 beta readout; activity change, % at 57.5 µM; THP-1 LPS/ATP IL-1B secretion, AlphaLISA, 16 h; hits give low values; 360,000 compounds, 4.7% hits; in the data active = activity change below about -50%; inconclusive = mostly about -30% to -49%
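Secreted IL-1B measured by AlphaLISA bead assay after 16 h compound exposure of THP-1 cells; compounds (final up to 57.5 uM) added 1 h before LPS (250 ng/mL) and ATP (1.25 mM) stimulation; lower signal means less secretion.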
TDP1 cell noCPT: qHTS for Inhibitors of human tyrosyl-DNA phosphodiesterase 1 (TDP1): qHTS in cells in absence of CPT; DT40 Tdp1-/- hTDP1 cells, no CPT, ATP luminescence, 48 h; Potency, µM (series often up to 46.2 µM), without a hit: at the top dose activity change, negative = growth inhibition, most hits filed as inhibitors; 420,000 compounds, 15% hits; note: potency is the fitted concentration of half-maximal effect; nearly all actives have a fitted effect of over 55% in size
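Chicken DT40 Tdp1-/- cells complemented with human TDP1, screened without camptothecin (DMSO vehicle only), 400 cells/well. Compounds pin-transferred, cells incubated at 37 °C for at least 48 hr. Growth read as ATP-dependent luminescence (CellTiter-Glo, 30 min at RT).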
HT1080 IDH1KD tx: kills HT-1080 cells with IDH1 knockdown; Potency, µM (titrated, usually from 46.1 µM), for inactives: top-dose activity, negative = toxicity, hits mostly cytotoxic; 360,000 compounds, 2% hits; HT-1080 IDH1 knockdown viability, ATP luminescence, 48 h; AID 686971;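 note: potency is the fitted concentration of half-maximal effect; 0% = DMSO wells and -100% = cell-free medium wells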
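Viability of IDH1-knockdown HT-1080 fibrosarcoma cells was assessed by CellTiter-Glo after 48 h at 37 °C with titrated compound; concentration-effect curves were classified by fit quality and response size.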
DT40 TDP1 CPT: DT40-hTDP1 cell growth loss with CPT | chicken DT40 Tdp1-/-;hTDP1 cells + 20 nM CPT, ATP luminescence, 48 h | Potency, µM (doses to about 46.2 µM), for inactives: top-dose activity change, negative = growth inhibition, hits mostly inhibitors | 420,000 compounds, 12% hits | AID 686979; note: potency is the fitted concentration of half-maximal effect; nearly all actives have a fitted effect of over 55% in size
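Cell growth measured by CellTiter-Glo luminescence after a minimum 48 h, 37 C compound exposure with 20 nM CPT in Tdp1-knockout DT40 cells stably expressing hTDP1, seeded 400/well; qHTS titration format.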
Starred values were filed as active, the others as inactive; ? = inconclusive; nt = no result given; [ ] = remark or other dose. Sampled rows, rich in hits. Any-hit rate of the full collection: about 19%. Unless noted, calls come from the whole dose curve; as a rule, active = well fitted curve in the direction sought with a large enough effect; inconclusive = small, poorly fitted or top-dose-only effect, or another doubt; inactive = no such curve, though single readings can be large; an effect the other way counts as inactive or inconclusive. Unless noted, % is set by controls: 0 for no effect and ±100 for the full control effect.

SMILES | HT1080NT lethal | IL-1B inflam inh | TDP1 cell noCPT | HT1080 IDH1KD tx | DT40 TDP1 CPT
O=c1[nH]c(SCc2ccc([N+](=O)[O-])cc2)nc2[nH]ncc12 | ? | 9.2 | -11.3% | ? | -8.8%
CS(=O)(=O)N1CCC(C(=O)Nc2ccc(F)c(Cl)c2)CC1 | 18.7% | -14.5 | ? | -0.9% | 12.5%
CN1CC(=O)NC1=NC(=O)C12CC3CC(CC(C3)C1)C2 | -17.2% | 5.3 | 18.4µM* | -18.8% | ?
COc1cccc(C2=NOC(C(=O)Nc3cccnc3Cl)C2)c1 (centres undefined) | 9.5% | 38.8 | -28.5% | 12.2% | 0.4%
COc1cc(OC)cc(C(=O)NC(=S)NCc2ccco2)c1 | 17.8µM* | -6.3 | ? | ? | ?
Cc1ccc(C(=O)Nc2nc3ccccc3n3nnnc23)cc1 | 8.0% | 7.0 | -11.1% | 11.0% | -17.4%
Cc1nnc(SCC(=O)Nc2nc(-c3ccccc3)cs2)n1N | -1.4%[9.24 µM] | 73.4 | -13.6% | -10.2% | -6.7%
O=C1COc2ccccc2C(c2nc3ccccc3[nH]2)N1Cc1ccccc1 (centres undefined) | -0.5% | 11.7 | 16.4µM* | 1.7% | ?
CCOC(=O)c1c(C)[nH]c(C(=O)NNC(=O)c2ccccc2F)c1C | 12.5% | 0.0 | 1.9% | 21.6% | -0.8%
CN(Cc1nc2ccccc2c(=O)[nH]1)Cc1nc2ccsc2c(=O)[nH]1 | 0.2% | 30.1 | 0.92µM* | 1.6% | 0.517µM*
O=C(NCc1ccncc1)C1CCN(S(=O)(=O)Cc2ccccc2)CC1 | -10.2% | -63.5* | 2.5% | 0.0% | -16.8%
CC(Sc1nnc(Cc2cccs2)n1C1CCCCC1)C(=O)NCc1ccco1 (centres undefined) | 9.2% | -2.8 | 14.6µM* | 7.5% | 14.6µM*
COc1ccc(NC(=O)c2oc3ccc4c(c3c2C)C(=O)CC(C)(C)O4)cc1OC | nt | nt | 11.6µM* | nt | 20.6µM*
Cc1ccc2c(c1)N(CC(=O)N1CCCC1)C(=O)CO2 | 2.0% | -3.2 | 0.7% | 6.3% | -6.8%
O=C(NCC(=O)N1CCN(c2ccc(C(F)(F)F)cn2)CC1)c1ccc(Br)o1 | 1.0% | 9.1 | 6.51µM* | 0.1% | 20.6µM*
COc1ccc(NC(=O)CSc2nnc(Cc3ccc(C)cc3)c(=O)n2N)cc1 | -8.1% | -18.3 | -7.2% | -12.7% | -16.9%
O=C(NCCN1CCC(n2c(=O)[nH]c3ccccc32)CC1)c1ccc(C(F)(F)F)cc1C(F)(F)F | -4.1% | -28.0 | 4.61µM* | 0.2% | 5.8µM*
COc1ccc(S(=O)(=O)N2CCOC2CNC(=O)C(=O)NCCN2CCOCC2)cc1OC (centres undefined) | 3.5% | -16.5 | 2.0% | 4.3% | -5.0%
CCCc1c(-c2ccc(F)cc2F)ncn1Cc1ccccc1OC | 18.4µM* | 0.0 | 1.46µM* | ? | 2.06µM*
CCCCC1(Cc2ccc([N+](=O)[O-])cc2)C(=O)N(c2ccccc2)N(c2ccccc2)C1=O | -18.6% | -57.9* | ? | ? | ?
OC(CNCc1ccco1)COc1ccccc1 (centres undefined) | -5.5% | 7.1 | -41.0% | -22.6% | 1.16µM*
Cc1cc(=O)n2c(C(=O)Nc3ccc(Br)cc3)c(C(=O)Nc3ccccc3)sc2n1 | nt | nt | 2.1% | nt | -15.5%
COc1ccc(-n2c(CNc3ccc(C)cc3)nnc2SCc2ccccc2)cc1 | -13.3% | -18.7 | 16.4µM* | -16.5% | ?
CC1(CCC(=O)N2CCCC(N3CCN(c4ccc(F)cc4)CC3)C2)CC1 (centres undefined) | 3.3% | -7.4 | ? | -3.0% | ?
CC(C)(C)OC(=O)C[C@H]1C/C=C\C[C@@H](CC(=O)N(CCO)Cc2ccccc2)C(=O)NC[C@@H](c2ccccc2)OC1=O | -0.1% | -7.6 | 18.4µM* | 2.6% | ?
SMILES | HT1080NT lethal | IL-1B inflam inh | TDP1 cell noCPT | HT1080 IDH1KD tx | DT40 TDP1 CPT
O=C(NCc1ccc2c(c1)OCO2)c1ccccc1Cl | -2.8% | -68.0* | 2.7% | -2.3% | -3.2%
N#CCC(=O)NNc1c([N+](=O)[O-])cc(C(F)(F)F)cc1[N+](=O)[O-] | -27.5% | -25.5 | ? | -22.5% | ?
C#Cc1cccc(Nc2nc(NCCOC)nc3ccsc23)c1 | ? | -8.4 | 20.6µM* | ? | 16.4µM*
CC1CN(c2nnc(-c3ccccc3)c3ccccc23)CC(C)O1 (centres undefined) | -11.5% | -0.1 | ? | -29.9% | ?
O=C(CCCN1C(=O)S/C(=C\c2ccccc2)C1=O)NNC(=O)c1ccccc1O | ? | 28.8 | 9.2µM* | -2.1% | 11.6µM*
Cc1csc(C)[n+]1CCC1CCCCC1 | nt | nt | 12.6µM* | nt | ?
NC(=O)c1ccccc1Br | 14.7% | 39.8 | -12.7% | 14.8% | -0.6%
COc1c(F)c(F)c(C(=O)Nc2ccccc2N2CCN(C(=O)C(C)C)CC2)c(F)c1F | -6.6% | -0.8 | ? | -0.9% | -6.5%
O=C(Cc1cccc2ccccc12)OCn1nnc2ccccc2c1=O | 0.0% | 14.3 | -4.4% | -1.2% | -8.0%
COc1ccc(C2Nc3ccccc3C(=O)N2Cc2ccco2)cc1COc1c(C)cccc1C (centres undefined) | nt | nt | 5.01µM* | nt | 2.51µM*
O=S(=O)(c1cnc(Cl)c(Cl)c1)N1CCc2ccccc21 | ? | -64.6* | 16.4µM* | -18.0% | ?
Cc1ccc(NC(=O)CSc2ccc(-c3ccc(-n4cccn4)cc3)nn2)c(C)c1 | 11.4% | 4.0 | -22.7% | 4.5% | -18.5%
Cc1c(NC(=O)COC(=O)/C=C/c2cccc(Br)c2)c(=O)n(-c2ccccc2)n1C | 7.7% | -18.5 | 12.4% | 11.4% | -25.3%
O=C(Nc1ccc(Cl)cc1)N[C@H]1CC[C@H](CCn2cc(-c3ccccc3F)nn2)O[C@@H]1CO | -19.8% | -2.1 | 9.2µM* | -21.7% | 8.2µM*
COc1ccc2c3n(nc2c1)CCN=C3c1cc(Cl)c(N)c(Cl)c1 | ? | ? | 16.4µM* | ? | ?
O=C(COC(=O)C1CCN(S(=O)(=O)c2ccc3c(c2)OCCO3)CC1)Nc1cc(C(F)(F)F)ccc1Cl | 12.6% | 16.2 | -15.5% | 15.1% | -5.8%
CCN(C[C@H]1N[C@@](CC)(C(=O)OC)[C@H]2C(=O)N(C)C(=O)[C@@H]12)S(=O)(=O)c1ccc(OC)cc1 | 16.7% | -2.1 | -8.2% | 11.2% | 2.3%
O=C(CCC1N=C2c3ccccc3N=C(SCc3ccc(Cl)cc3)N2C1=O)NC1CCCCC1 (centres undefined) | nt | nt | 13µM* | nt | -86.1%
O=C(Nc1ccccc1)NC1(C(=O)NCc2cccs2)CCCCC1 | 10.2% | 3.3 | 3.8% | 8.0% | -29.0%
